We go through 12 compounds from PubChem BioAssay.

Structures are written as SMILES. Active and inactive are the calls of the source. Unless noted, the rule behind the calls is not given here.

Experiment [1] in a line: HepG2 liver cancer cell viability effects, profiling panel, resazurin fluorescence, 24 h, PK04 Diversity Set (AID 1172). Note: test concentration not given here. Particulars: higher = more signal.
Experiment [2] is described as follows: basal S. cerevisiae growth modulation, no modifier, primary screen, OD600, strain BY4716, 24 h, basal condition (AID 1173). Particulars: OD600, 24 h, higher = more signal, called active from +8 up or from −8 down.
Experiment [3] is described as follows: MM1S myeloma cell viability, profiling panel, resazurin fluorescence, basal, 24 h, PK04 Diversity Set (AID 1174).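 Note: MM1S multiple myeloma cell line; test concentration not given here.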 Particulars: higher = more signal, called active from +8 up or from −8 down. (In general: The colour change of resazurin is a common sign of viable cells or microbes.)
In experiment [4] the target is Dihydroorotate dehydrogenase (quinone), mitochondrial (Plasmodium falciparum (isolate 3D7)) (UniProt Q08210). The experiment can be described thus: PfDHODH enzyme inhibitors, primary screen, biochemical, C-terminal His tag, absorbance 600 nm (AID 1175).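 Note: recombinant parasite enzyme with a five histidine tag at its C terminus; test concentration not given here.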 The note with it: DCIP absorbance 600 nm, higher = more signal, called active from +8 up or from −8 down.
Sequence of Dihydroorotate dehydrogenase (quinone), mitochondrial (Plasmodium falciparum (isolate 3D7)) (Q08210 whole entry, looked up): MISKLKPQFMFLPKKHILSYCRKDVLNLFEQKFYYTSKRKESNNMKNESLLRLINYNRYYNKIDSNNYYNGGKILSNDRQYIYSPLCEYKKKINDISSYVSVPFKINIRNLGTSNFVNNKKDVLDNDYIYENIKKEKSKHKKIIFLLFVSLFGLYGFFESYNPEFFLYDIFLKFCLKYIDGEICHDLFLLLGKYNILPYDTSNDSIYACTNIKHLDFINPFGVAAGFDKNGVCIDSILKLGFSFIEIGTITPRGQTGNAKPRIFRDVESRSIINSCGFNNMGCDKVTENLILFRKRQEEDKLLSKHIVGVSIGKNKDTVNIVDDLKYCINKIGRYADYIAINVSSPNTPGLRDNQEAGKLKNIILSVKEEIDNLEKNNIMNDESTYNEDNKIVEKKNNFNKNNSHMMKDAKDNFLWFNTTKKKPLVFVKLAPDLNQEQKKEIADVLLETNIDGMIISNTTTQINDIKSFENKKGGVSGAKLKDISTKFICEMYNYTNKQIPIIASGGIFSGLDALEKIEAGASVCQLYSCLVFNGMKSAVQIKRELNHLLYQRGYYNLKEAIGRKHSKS
Experiment [5] is described as follows: P. aeruginosa biofilm formation inhibitors, primary screen, strain PAO1, LB-PBS medium, absorbance 600 nm (AID 1176). Note: test concentration not given here. The note with it: P. aeruginosa PAO1 growth/biofilm, A600, 12 h; higher = more signal.
A short description of experiment [6]: S. cerevisiae RM11-1a growth modifiers, primary screen, strain RM11-1a, OD600, basal, 24 h (AID 1177).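 Note: cultures grown under basal conditions with no added stressor; test concentration not given here.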 Particulars: OD600, 24 h, higher = more signal, called active from +8 up or from −8 down.
A short description of experiment [7]: E. coli acrAB mutant growth effects, primary screen, E. coli filamentation inducers, strain DRC39, OD650, 24 h (AID 1178).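 Note: growth measured as culture turbidity by optical density at 650 nm; test concentration not given here.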 Particulars: higher = more signal, called active from +8 up or from −8 down.
Experiment [8] can be described thus: E. coli acrAB mutant growth effects, primary screen, E. coli filamentation inducers, strain DRC39, OD650, 48 h (AID 1179).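 Note: screen aims at cell division blockers that make cells filament.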 The note with it: E. coli DRC39 delta-acrAB growth, higher = more signal, called active from +8 up or from −8 down.
Experiment [9] can be described thus: RPMI8226 myeloma cell viability, profiling panel, resazurin fluorescence, basal, 24 h, PK04 Diversity Set (AID 1180).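 Note: RPMI8826 multiple myeloma cell line at 5000 cells per well; test concentration not given here.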 The note with it: higher = more signal.
The target in experiment [10] is E3 ubiquitin-protein ligase XIAP (Homo sapiens) (UniProt P98170). Put plainly: XIAP binders, primary screen, biophysical, small-molecule microarray, fluorescence 635 nm (AID 1181).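 Note: score merges 667 nm emission and signal to noise over triplicate slides.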 The note with it: small-molecule microarray binding, higher = more signal.
Sequence of E3 ubiquitin-protein ligase XIAP (Homo sapiens) (P98170 whole entry, looked up): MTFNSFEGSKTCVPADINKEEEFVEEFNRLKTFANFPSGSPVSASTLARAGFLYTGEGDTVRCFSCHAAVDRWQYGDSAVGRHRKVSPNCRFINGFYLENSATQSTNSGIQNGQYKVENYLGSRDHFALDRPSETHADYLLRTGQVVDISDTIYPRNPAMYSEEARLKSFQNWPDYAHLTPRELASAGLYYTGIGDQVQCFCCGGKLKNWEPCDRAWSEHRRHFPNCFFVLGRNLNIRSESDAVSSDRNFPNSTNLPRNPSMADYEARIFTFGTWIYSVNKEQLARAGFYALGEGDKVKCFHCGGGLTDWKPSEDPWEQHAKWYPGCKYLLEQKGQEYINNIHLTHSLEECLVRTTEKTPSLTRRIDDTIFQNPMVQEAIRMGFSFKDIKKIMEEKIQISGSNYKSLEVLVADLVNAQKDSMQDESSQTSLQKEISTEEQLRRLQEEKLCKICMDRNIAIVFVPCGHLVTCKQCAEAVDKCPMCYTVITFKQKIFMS

Turning to `C=C[C@H](OC)[C@@H](O)c1ccc(OC)c(O)c1`, the z-score in [1] is 0.0143; in [2], -0.506 (inactive); in [3] it was 0.546 (inactive); in experiment [5], 0.65 (inactive); in experiment [6] it was -0.0878 (inactive); in experiment [7], 0.37 (inactive). For the same compound, the results for the z-score in [8] and in experiment [9] were 0.905 (inactive) and 0.252, respectively. The composite z-score in experiment [4] is 0.255 (inactive); in experiment [10], -0.289.
Turning to `CCOC(=O)C[C@H]1[C@H](OC(=O)c2ccc(-c3ccccc3)cc2)[C@@H](NC(=O)c2ccc(-c3ccccc3)cc2)c2cc(OCCCO)ccc2N1C(=O)c1ccccc1`, the z-score in experiment [1] was -0.697; in experiment [2] it was 1.36 (inactive); in experiment [3], -1.01 (inactive); in [5], 0.0307 (inactive); in [6], 0.795 (inactive); in experiment [7], -0.168 (inactive). In addition, the values for the z-score in [8] and in [9] were -0.331 (inactive) and -0.967, respectively. In addition, the composite z-score was -0.0085 (inactive) in [4] and 0.0766 in [10].
On to `CO[C@H]1O[C@H](CO)[C@@H](OC(=O)Nc2ccccc2)[C@@H]2OC(=O)[C@@H](Cc3ccccc3)C/C=C/C[C@H](Cc3ccccc3)C(=O)O[C@@H]12`, for which the z-score in experiment [1] is -0.472; in experiment [2] it was 0.153 (inactive); in experiment [3] it was -2.22 (inactive); in experiment [5], 0.0126 (inactive); in experiment [6], 1.04 (inactive); in [7], -0.409 (inactive). In addition, the z-score in experiment [8] was 0.582 (inactive); in [9], -0.381. Further, the composite z-score is -1.38 (inactive) in experiment [4] and 0.381 in experiment [10].
With `COc1cccc(C)c1NC(=O)O[C@H]1[C@H](OC(=O)Nc2ccccc2)[C@@H](OC(=O)Nc2ccccc2)[C@@H](OC)O[C@@H]1CO`, the z-score was -2 in [1]; 0.748 (inactive) in experiment [2]; -3.79 (inactive) in [3]; 1.28 (inactive) in experiment [5]; 2.78 (inactive) in experiment [6]; 0.655 (inactive) in [7]. The z-score in [8] is -0.667 (inactive); in [9] it was -2.85. The composite z-score in experiment [4] is -0.0526 (inactive); in [10], 0.06.
As to `C=C(CCCC)C(=O)CC[C@H](OC(=O)c1ccccc1-c1ccccc1C(=O)O)c1cccc(OCCO)c1`, the z-score in [1] was -1.01; in experiment [2], -1.21 (inactive); in [3] it was -0.821 (inactive); in experiment [5] it was 1.09 (inactive); in experiment [6], 0.0742 (inactive); in experiment [7] it was -0.778 (inactive). Moreover, the z-score in [8] is -0.689 (inactive); in experiment [9] it was -0.432. Moreover, the results for the composite z-score in experiment [4] and in [10] were -0.347 (inactive) and -0.138, respectively.
Regarding `CCCC1(C(=O)OC)C=C2C(=C(C(C)C)C(=O)C2C)CN1` (stereo not given), the z-score is -0.964 in [1]; 1.67 (inactive) in [2]; -1.13 (inactive) in experiment [3]; 0.495 (inactive) in [5]; 0.391 (inactive) in [6]; -0.314 (inactive) in experiment [7]. Besides, the results for the z-score in experiment [8] and in [9] were 0.0752 (inactive) and -1.44, respectively. Further, the composite z-score was -1.05 (inactive) in experiment [4] and 0.227 in [10].
Take `COc1ccc([Si](C)(C)[C@H]2[C@H](CC(=O)N(CCO)Cc3ccccc3)O[C@@]3(C(=O)N(Cc4cccc(N5CCCCC5=O)c4)c4ccccc43)[C@@H]2C)cc1`: the z-score in [1] was -0.415; in experiment [2], -0.0548 (inactive); in experiment [3], -2.35 (inactive); in experiment [5] it was 1.77 (inactive); in [6], 1.45 (inactive); in experiment [7], 0.72 (inactive). Moreover, the z-score in [8] is 0.832 (inactive); in experiment [9], -3.16. For the same compound, the composite z-score is -1.02 (inactive) in experiment [4] and -0.0559 in [10].
Regarding `CC(C)[Si](C#Cc1ccccc1)(O[C@H](c1ccccc1)c1cn(Cc2ccccc2)nn1)C(C)C`, the z-score in [1] was -0.001; in [2] it was -16.7 (active); in experiment [3] it was 0.141 (inactive); in experiment [5], -0.571 (inactive); in [6], -0.282 (inactive); in experiment [7] it was 1.67 (inactive). Also, the z-score in [8] was 0.79 (inactive); in [9] it was 0.253. Moreover, the composite z-score in [4] is -1.03 (inactive); in experiment [10] it was -0.516.
Turning to `CC(C)C[C@@H]1NC(=O)[C@H]2C[C@@H](C(=O)O)[C@@H](c3cccc(OCCO)c3)N2C1=O`, the z-score was 0.109 in experiment [1]; -0.25 (inactive) in [2]; -0.636 (inactive) in [3]; 0.202 (inactive) in [5]; -0.79 (inactive) in experiment [6]; -0.191 (inactive) in experiment [7]. Also, the z-score in experiment [8] is 0.421 (inactive); in experiment [9] it was 0.462. Further, the composite z-score in experiment [4] is -1.19 (inactive); in [10], 0.0845.
As to `COCCCNC(=O)[C@@]1(Cc2ccccc2I)c2ccccc2C(=O)N(C2CCCCC2)[C@H]1c1ccc(CO)cc1`, the z-score was 1.12 in experiment [1]; -0.6 (inactive) in experiment [2]; 0.28 (inactive) in [3]; 1.13 (inactive) in experiment [5]; -0.244 (inactive) in [6]; 0.319 (inactive) in experiment [7]. The values for the z-score in experiment [8] and in [9] were 0.26 (inactive) and 0.448, respectively. For the same compound, the composite z-score in experiment [4] was 0.154 (inactive); in [10], -0.0343.
`CCOC(=O)C1=C[C@@H](C(C)(C)C)N(S(=O)(=O)c2ccc(C)cc2)[C@H]1c1ccc(OC)cc1`: the z-score in experiment [1] is -0.294; in experiment [2], 1.9 (inactive); in experiment [3], -0.0789 (inactive); in experiment [5], -0.473 (inactive); in [6], 1.88 (inactive); in [7], 0.33 (inactive). The z-score in experiment [8] was -0.27 (inactive); in experiment [9] it was -1.23. Moreover, the composite z-score was -0.0972 (inactive) in [4] and -0.149 in experiment [10].
As for `COC(=O)[C@]1(Cc2ccccc2CN=[N+]=[N-])N=C(c2ccc(OCCCO)cc2)O[C@@H]1c1ccccc1N=[N+]=[N-]`, the z-score was -2 in experiment [1]; 1.09 (inactive) in experiment [2]; -4.02 (inactive) in experiment [3]; 1.06 (inactive) in experiment [5]; 1.77 (inactive) in [6]; 1.74 (inactive) in experiment [7]. Moreover, the z-score in experiment [8] is 0.918 (inactive); in [9], -6.89. The composite z-score in experiment [4] is -0.123 (inactive); in experiment [10] it was -0.188.
